Experimental findings from PubChem BioAssay AID624300 (Southern Research Specialized Biocontainment Screening …, 2012) are described below.

The campaign covered roughly 2,400 compounds. About 360 (15%) were called active.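 The calls were made as follows: active = viability falls under 70% at one or more tested concentrations, taken as toxicity; inactive = viability stays over 70% at every dose.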 A selection follows. Entries that show only a call come without a potency. Potency and affinity values are given separately.

The nature of the assay: HeLa cell cytotoxicity, dose response, cytotoxicity control for MgcRacGAP inhibitor project (AID 624300). The conditions noted are these: CellTiter-Glo luminescence, 24 h; series mostly up to 100 µM. In general terms: ATP-based viability assays read luminescence as a measure of living cells.
Regarding `O=S(=O)(c1ccc2ccccc2c1)N1CCN(C2CCN(Cc3ccccc3)CC2)CC1`, the compound was classed as inactive. Take `O=S(=O)(O)c1cc(Cl)cc(N=Nc2ccc(O)cc2O)c1O`: the compound was called inactive. The same measure for `O=C(CCCCCNC(=O)c1ccccc1)N/N=C/c1ccc(O)cc1O`: “inactive”; for `CCc1cc(-c2n[nH]c(CCC(=O)O)c2-c2nc3ccccc3n2C)c(O)cc1O`: “inactive”; for `COc1ccc2c(c1)Sc1ccccc1N2`: “inactive”. With `Cn1cnc2cc(NCc3ccccc3O)ccc21` the entry was “inactive”. Consider `CCN(CC)c1ccc(N=Cc2ccccc2[N+](=O)[O-])cc1`, for which the call was inactive.

With `CC(=O)OCCNc1cc(N2CCN(C)CC2)c2noc3c2c1C(=O)c1ccccc1-3`, the result was inactive. With `CCOc1cc(/C=N\n2nnnc2N)ccc1O` the entry was “inactive”; with `CCOc1cc(/C=N/NC(=O)CCn2nc(C)cc2C)ccc1O`, “inactive”; with `CCN(CC)c1ccc(NC(=O)COC(=O)Cc2ccsc2)cc1`, “inactive”. With `Nc1c(/C=C2/C=CC(=O)C(O)=C2)c(=O)nc2sc(CC(=O)N3CCCC3)nn12` the entry was “inactive”; with `OCCCNC(=S)Nc1ccc(Nc2ccccc2)cc1`, “inactive”. The same measure for `CC(=O)Nc1ccc(OC(=O)Cc2ccc(Cl)cc2)cc1`: “inactive”; for `COc1cc(OC)c(OC)cc1CN1CCN(C(=O)c2cccc3ccccc23)CC1`: “inactive”; for `O=c1cc(-c2ccc(O)c(O)c2)oc2cc(O)c(C3OC(CO)C(O)C(O)C3O)c(O)c12` (stereo unspecified): “inactive”. Take `Oc1ccc(N2CCN(C(=S)NCCc3ccccc3)CC2)cc1`: the call was inactive. With `CC1(C)CNc2cc(N)ccc2S1` the entry was “inactive”; with `Nc1n[nH]c(=S)n1/N=C1/C(=O)Nc2ccccc21`, “inactive”; with `CC(C)N1CCN(C(=O)c2cccc(Cl)c2)CC1`, “inactive”. With `Fc1ccc(CNCc2ccccc2Cl)cc1`, the compound was called inactive.

With `CCN1CCN(CCCOc2ccc(Cl)cc2Br)CC1`, the result was inactive.

Consider `C=CCc1cc(Cl)ccc1OCCN(C)C`, for which the outcome was inactive.

Regarding `Oc1ccc2ccc(Cl)cc2c1`, the result was inactive. With `CCn1nc(C)c(Br)c1C(=O)Sc1ccccc1Cl` the entry was “inactive”; with `Cc1c(NC(=O)CNCc2ccc3c(c2)OCO3)c(=O)n(-c2ccccc2)n1C`, “inactive”. Consider `Nc1ccc(N=Nc2ccc(N)cc2)cc1`, for which the result was inactive. Turning to `COc1cccc(OC)c1NC(=O)CN1CCN(C)CC1`, the compound was called inactive. With `COc1ccc(/C=N/NC(=O)c2cnccn2)cc1O` the entry was “inactive”; with `O=C(CNCc1ccco1)Nc1cccc(S(=O)(=O)N2CCCCC2)c1`, “inactive”; with `Cc1cn([C@H]2C[C@H](O)[C@@H](CNCC3=Cc4cc(O)ccc4OC3)O2)c(=O)[nH]c1=O`, “inactive”. The same measure for `CN1CCC(N(C)CC(=O)Nc2ccc3c(c2)OC(F)(F)O3)CC1`: “inactive”; for `CCN(c1ccccc1)S(=O)(=O)c1ccc(Cl)c(NC(=O)CN(C)C2CCN(C)CC2)c1`: “inactive”; for `COc1cc(/C=C/C(=O)OCC(=O)N2CCN(C(=O)c3ccco3)CC2)ccc1O`: “inactive”. Turning to `CCn1c(=O)c2c3c(sc2n2c(=S)[nH]nc12)CCC3`, the compound was called inactive. `CC1(C)OC(C)(C)/C(=C/Nc2ccc(O)cc2)C1=O`: the result was inactive. With `COc1cc(C(=O)N/N=C(\C)c2ccc(NC(=O)Cc3ccccc3)cc2)ccc1O` the entry was “inactive”; with `O=C(Nc1ccc(O)cc1)c1ccccc1OCc1ccccc1`, “inactive”; with `c1cc(CN2CCN(C3CCCCCC3)CC2)ccn1`, “inactive”.

Consider `O=C1CC(Nc2ccc(N3CCOCC3)cc2)C(=O)N1Cc1ccccc1` (stereo unspecified), for which the compound was classed as inactive. With `CSc1ccccc1NC(=O)CNCCCN1CCOCC1` the entry was “inactive”. With `COc1cc(CC(=O)OCC(=O)Nc2ccc(N(C)C)cc2)cc(OC)c1OC` the entry was “inactive”; with `Cc1cc(-c2n[nH]c(=S)n2/N=C/c2cccs2)n[nH]1`, “inactive”; with `C=CCNCC(O)COc1ccc(C(C)=O)cc1OC` (stereo unspecified), “inactive”.

Take `CCCCNCC#CCOc1cc(C)ccc1C(C)C`: the call was inactive. With `O=C(CNCc1ccco1)Nc1ccc(N2CCCCCC2)cc1` the entry was “inactive”. The same measure for `CC1CN(CCCCOc2ccc(Cl)c3ccccc23)CC(C)O1` (stereo unspecified): “inactive”; for `Cc1ccccc1OCCN1CCCC1`: “inactive”; for `COc1cc(C2NC(=O)C(C#N)=C(S)N2c2ccc(C)cc2)ccc1OC(C)C` (stereo unspecified): “inactive”. The same measure for `Nc1ccc2ccc(O)cc2c1`: “inactive”; for `CCOc1cc(/C=C(\C#N)C(=O)NCC2CCCO2)ccc1O` (stereo unspecified): “inactive”; for `CCOc1cc(/C=C(\C#N)C(=O)NCc2cccnc2)ccc1O`: “inactive”.

Turning to `O=C(CCC1CCCC1)N1CCN(C2CCCC2)CC1`, the compound was classed as inactive.

Turning to `CC(C)(C)c1cc(C(=O)N/N=C/c2ccc(O)cc2)n(-c2ccccc2)n1`, the compound was called inactive. For `Cc1cccc2sc(NNC(=O)c3cc(=O)c4ccccc4o3)nc12`, the outcome was inactive.

In the case of `COc1ccc(NC(=S)NCC2CCN(c3ccc(OC)cc3)C2)cc1` (stereo unspecified), the compound was classed as inactive. With `C=CCc1cc(Cl)ccc1OCCn1ccnc1` the entry was “inactive”; with `CCOc1cc(/C=N/NC(=O)CN2CCCCC2)ccc1O`, “inactive”; with `O=C1CSC(=Nc2ccc(O)cc2)N1c1ccc(O)cc1`, “inactive”. The same measure for `COc1ccc(NC2CCCN(C(=O)c3cc(C)nc4cc(F)ccc34)C2)cc1` (stereo unspecified): “inactive”; for `Cc1c(N=Nc2ccc(N(C)C)cc2)c(=O)n(-c2ccccc2)n1C`: “inactive”; for `CN(C)c1ccc(N=c2sc3ccccc3n2C)cc1`: “inactive”. With `O=C(N/N=C/c1ccc(N2CCOCC2)s1)c1ccc(O)cc1` the entry was “inactive”; with `O=C(N/N=C/c1ccc(O)cc1)c1cc[n+](Cc2ccccc2)cc1`, “inactive”. `CCc1nnc(NC(=O)CSCc2cc(=O)n3ccsc3n2)s1`: the result was inactive.

Turning to `COc1ccc([C@H]2CN(c3ccc(OC)cc3)C(=O)[C@@H]2CC(=O)Nc2ccccc2)cc1`, the call was inactive. The same measure for `COc1cc(/C=N/NC(=O)C2(O)c3ccccc3-c3ccccc32)ccc1O`: “inactive”. On to `O=C1C=CC(=O)N1c1ccc(Nc2ccccc2)cc1`, for which the outcome was inactive. Take `O=C(O)C1CCN(Cc2cnn(-c3ccccc3)c2-n2cccc2)CC1`: the compound was called inactive. The same measure for `COc1cc(/C=N/NC(=O)c2ccc3c(c2)OCO3)ccc1O`: “inactive”; for `COc1ccc(CCNCCN2CCOCC2)cc1`: “inactive”.

As for `CN=c1scc(-c2ccc(F)cc2)n1/N=C/c1ccc(O)c(O)c1`, the result was inactive. The same measure for `Oc1ccc(/C=N/NC(=S)Nc2cccnc2)c(O)c1`: “inactive”; for `CN=c1scc(-c2ccco2)n1/N=C/c1ccc(O)c(O)c1`: “inactive”.

Take `CN=c1scc(C)n1/N=C/c1ccc(O)cc1O`: the call was inactive. Consider `COC(=O)c1[nH]c2ccccc2c1NC(=O)Oc1ccccc1`, for which the call was inactive.
